{"source": "the supplement of paper PMC7830784", "data": [{"system": "Brugia pahangi adult female", "assay": "IC50 motility inhibition on day 3", "conditions": "3 days", "protocol": "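Single adult female Brugia pahangi worms in 24-well plates (RPMI-1640, 5% FBS, 37 °C) were treated with 10 µM of each compound from a 2121-drug library (4 replicates; 1% DMSO vehicle and 10 µM auranofin controls). Motility was recorded with WormAssay dark-field imaging, and % inhibition of motility on day 3 is relative to vehicle. IC50 values for selected hits come from a 6-point dilution series (30 to 0.1 µM) fitted in GraphPad Prism.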", "units": {"IC50 motility inhibition on day 3": "µM"}, "values": [{"compound": "N[C@@H]1C[C@H]1c1ccccc1.N[C@H]1C[C@@H]1c1ccccc1", "note": "[tranylcypromine]", "IC50 motility inhibition on day 3": 6.15}, {"compound": "O=c1[nH]c2ccccc2n1C1CCN(CCCC(c2ccc(F)cc2)c2ccc(F)cc2)CC1", "note": "[Pimozide]", "IC50 motility inhibition on day 3": 2.52}, {"compound": "C[CH2][Hg][S]c1ccccc1C(=O)[O-].[Na+]", "note": "[thimerosal]", "IC50 motility inhibition on day 3": 0.406}, {"compound": "CC(=O)[O][Hg][c]1ccccc1", "note": "[phenylmercuric acetate]", "IC50 motility inhibition on day 3": 0.179}, {"compound": "C[C@@H]1O[C@@H](O[C@@H]2C=C3CC[C@@H]4[C@H](CC[C@]5(C)[C@@H](c6ccc(=O)oc6)CC[C@]45O)[C@@]3(C)CC2)[C@H](O)[C@H](O)[C@H]1O", "note": "[proscillaridin]", "IC50 motility inhibition on day 3": 0.731}, {"compound": "CNC(=O)Oc1ccc2c(c1)[C@]1(C)CCN(C)[C@@H]1N2C", "note": "[(-)-Physostigmine]", "IC50 motility inhibition on day 3": 13.6}, {"compound": "Oc1cccc2cccnc12", "note": "[oxyquinoline]", "IC50 motility inhibition on day 3": 1.5}, {"compound": "[O-][n+]1ccccc1[S-].[O-][n+]1ccccc1[S-].[Zn+2]", "note": "[pyrithione zinc]", "IC50 motility inhibition on day 3": 0.0963}, {"compound": "CC[C@@H](C(=O)[C@@H](C)[C@@H](O)[C@H](C)[C@@H]1O[C@@H]([C@@H](CC)C(=O)O)CC[C@@H]1C)[C@H]1O[C@]2(C=C[C@@H](O)[C@]3(CC[C@@](C)([C@H]4CC[C@](O)(CC)[C@H](C)O4)O3)O2)[C@H](C)C[C@@H]1C", "note": "[salinomycin]", "IC50 motility inhibition on day 3": 0.635}, {"compound": "CCCCCCCCCCCCCCCC[n+]1ccccc1", "note": "[cetylpyridinium chloride]", "IC50 motility inhibition on day 3": 3.4}]}]}
